Here are results for one compound from PubChem BioAssay (NCATS).

Values without a mark were called inactive. Inconclusive results are not listed. The source made the active and inactive calls. Unless noted, calls come from the whole dose curve; as a rule, active = well fitted curve in the direction sought with a large enough effect; inconclusive = small, poorly fitted or top-dose-only effect, or another doubt; inactive = no such curve, though single readings can be large; an effect the other way counts as inactive or inconclusive.

Assay [1] concerns the target DNA repair nuclease/redox regulator APEX1 (Homo sapiens) (UniProt P27695). Description: qHTS Validation Assay for Inhibitors of the Human Apurinic/apyrimidinic Endonuclease 1 (APE1) (AID 1705;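 note: TAMRA fluorescence gain over two minutes as APE1 cuts a quenched THF abasic duplex; series mostly up to about 57 µM; % is set by controls: 0 for no effect and ±100 for the full control effect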). In outline:
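qHTS, 1536-well. APE1 + cpd 15 min RT → 50 nM TAMRA/BHQ-2 THF-abasic dsDNA substrate → kinetic fluorescence, 3 reads/60 s; delta(read3−read1) = reaction progress. No-enzyme buffer = negative control.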
(In general: Quantitative high-throughput screening tests each substance at several concentrations.)

A short description of assay [2]: Counterscreen for APE1 Inhibitors: Fluorescent Dye Displacement Validation Assay (AID 1707).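 Note: plate controls were ThO with dsDNA and no compound for no effect and ThO without dsDNA for full effect.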 In outline:
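Counterscreen flags promiscuous DNA binders: compounds displacing ThO from duplex DNA (abasic THF site, 50 nM) reduce 540 nm emission (480 nm excitation). ThO 250 nM final; Tris-HCl pH 7.5 with NaCl, MgCl2 and Tween-20.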
In general terms: Counterscreens check selectivity or assay interference.

Assay [3] deals with Endonuclease 4 (Escherichia coli (strain K12)) (UniProt P0A6C1). Description: Counterscreen for APE1 Inhibitors: qHTS Validation Assay for Inhibitors of Endonuclease IV (AID 1708). Note: % is set by controls: 0 for no effect and ±100 for the full control effect. In outline: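 Incision of a double-stranded 50 nM TAMRA/BHQ-2 abasic substrate was followed kinetically (525/598 nm, reads every 60 s) after 15 min enzyme–compound preincubation with 2 nM EndoIV in pH 7.5 Tris buffer with MgCl2, DTT and Tween-20; concentration-response format.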

Assay [4] in a line: qHTS for differential inhibitors of proliferation of Plasmodium falciparum line 7G8 (AID 1815).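 Note: potency is the fitted concentration of half-maximal effect; parasite growth measured after three days of incubation.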
A short description of assay [5]: qHTS for differential inhibitors of proliferation of Plasmodium falciparum line GB4 (AID 1816).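 Note: potency is the fitted concentration of half-maximal effect; parasite growth measured after 72 h incubation.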 The conditions noted are these: Potency: Plasmodium falciparum GB4 proliferation inhibition.
A short description of assay [6]: qHTS for differential inhibitors of proliferation of Plasmodium falciparum line 3D7 (AID 1876). Note: potency is the fitted concentration of half-maximal effect.
A short description of assay [7]: qHTS for differential inhibitors of proliferation of Plasmodium falciparum line W2 (AID 1883).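 Note: potency is the fitted concentration of half-maximal effect; parasites grown with compound for 72 h before lysis and staining.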 To be noted: Potency: Plasmodium falciparum W2 proliferation inhibition.
Assay [8] has as its target Ferritin light chain (Equus caballus) (UniProt P02791). Description: qHTS Validation Assay for Identification of Novel General Anesthetics (AID 2323). Note: series mostly up to about 77 µM; % is set by controls: 0 for no effect and ±100 for the full control effect. In outline:
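Fluorescence at 535 nm (excitation 380 nm) reported loss of 1-AMA binding to horse-spleen apoferritin (10 uM) in PBS with 50% saturated 1-aminoanthracene, after 10 min room-temperature incubation with compound; values from Hill fits of normalized response.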

In assay [9] the target is ATP-dependent DNA helicase Q1 (Homo sapiens) (UniProt P46063). The assay is described as follows: qHTS Validation Assay for Inhibitors of RecQ-Like Dna Helicase 1 (RECQ1) (AID 2353).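 Note: plate controls were DMSO vehicle for no effect and enzyme-free control for full effect.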 In outline:
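RECQ1T1 50 nM; forked duplex (20 bp + 30-nt ss tails) 200 nM, ATP 2 mM final; pH 8.0, 2 mM MgCl2, 2.5 ug/ml poly(dI-dC); 15 min compound preincubation; discontinuous kinetic read over 2 h at RT.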

Assay [10] addresses RecQ-like DNA helicase BLM (Homo sapiens) (UniProt P54132). Description: qHTS Validation Assay for Inhibitors of Bloom's syndrome helicase (BLM) (AID 2364).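 Note: plate controls were DMSO vehicle for no effect and enzyme-free control for full effect.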 In a few lines:
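Forked 20-bp duplex substrate (200 nM, TAMRA/BHQ-2) plus 2 mM ATP added after 15 min compound preincubation with 50 nM enzyme, pH 8.0, poly(dI-dC) 2.5 ug/ml. Strand separation followed by fluorescence (525/598 nm) over 2 h, normalized to enzyme-free and DMSO controls.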

The nature of assay [11]: Validation screen for small molecules that induce DNA re-replication in MCF 10A normal breast cells (AID 463097). Note: 0% is about no effect; nearly all actives have a fitted effect of over 60% in size. In a few lines: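 Image-based qHTS: normal breast cells are incubated with compound for 48 hr, stained with Hoechst, and scanned for total nuclear fluorescence. Compounds raising the fraction of nuclei with elevated DNA content count as re-replication inducers.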

Assay [12] in a line: Quantitative high throughput screen for delayed death inhibitors of the malarial parasite plastid, 48 hour incubation (AID 488752). Note: % is set by controls: 0 for no effect and ±100 for the full control effect; nearly all actives have a fitted effect of over 65% in size. In a few lines: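 First, compound was pinned into RPMI 1640 medium containing 0.5% Albumax. Next, reporter-parasite-infected erythrocytes were added to 2% hematocrit and 0.1% parasitemia. After 48 h at 37 C under 5% CO2, luciferase detection reagent was added and luminescence read.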

In assay [13] the target is M-phase phosphoprotein 8 (Homo sapiens) (UniProt Q99549). The assay is described as follows: qHTS Validation Assay for Inhibitors for MPP8 Chromodomain Interactions with Methylated Histone Tails (AID 488949).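 Note: 50 nM MPP8 with 50 nM peptide preformed then compounds added for 30 min; AlphaScreen signal from MPP8 chromodomain bound to biotinylated H3K9me3 peptide; top concentration of the series differs between compounds; % is set by controls: 0 for no effect and ±100 for the full control effect; nearly all actives have a fitted effect of over 55% in size.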 In a few lines: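 50 nM MPP8 + 50 nM b-H3K9me3 peptide, PBS pH 7.4/0.01% Tween-20, 30 min RT; + cpd 30 min RT; + AlphaScreen donor/Ni-chelate acceptor beads 10 ug/mL final, 30 min dark; luminescence read.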

The target in assay [14] is Transient receptor potential cation channel subfamily V member 1 (Homo sapiens) (UniProt Q8NER1). Description: HTS Assay for Compounds that Act as Enhancers of the Vanilloid Receptor 1 (AID 488979). Note: 0% is about no effect. In a few lines: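 Calcium influx kinetics via Fluo-8 (480/520 nm) in TRPV1-expressing cells, 2000/well cultured overnight at 35.5C. Compound-alone read 3 min (agonist phase), followed by EC20 capsaicin challenge for 2 min (enhancer phase).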

In assay [15] the target is Thyrotropin receptor (Homo sapiens) (UniProt P16473). The assay is described as follows: qHTS Assay for Antagonists of the Thyroid Stimulating Hormone Receptor (AID 488980). Note: series mostly up to about 58 µM; 0% is about no effect. In outline: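 Readout is cAMP by HTRF competition between cellular cAMP and cAMP-d2 for a cryptate-labelled antibody. Antagonism was assessed in TSHR-transfected HEK293 cells stimulated with 4 nM TSH (EC80, final) in the presence of RO 20-1724.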

Assay [16] addresses Thyrotropin-releasing hormone receptor (Homo sapiens) (UniProt P34981). Description: qHTS for Small Molecule Agonists and Allosteric Enhancers of Human TRH Receptor: Validation Screen for Agonists (AID 493127;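 active = calcium activation more than 3 SD above the typical response in the agonist read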;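 note: intracellular calcium rise by fluo-8 fluorescence before TRH EC20 addition; 0% is about no effect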). The conditions noted are these: TRH receptor agonist cell assay; at 2 µM; stronger effect = higher value. In outline: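 Compounds are added by online pintool to dye-loaded TRHR cells while fluorescence is recorded every second. A rise in calcium signal during the agonist read marks activation; a later 10 nM TRH addition (EC20) serves the separate enhancer mode.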

Assay [17] has as its target Galactokinase (Homo sapiens) (UniProt P51570). Description: qHTS Validation Assay for Inhibitors of Human Galactokinase (GALK) (AID 493189). Note: 0% is about no effect. In a few lines:
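5 nM GALK / 100 uM galactose / 35 uM ATP, 20 mM HEPES pH8.0, 5 mM MgCl2, 60 mM NaCl, 1 mM DTT, 0.01% BSA (final). RT 1 h; Kinase-Glo Plus luminescence.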

Assay [18] can be described thus: Validation screen for small molecules that induce DNA re-replication in SW480 colon adenocarcinoma cells (AID 504364). Note: 0% is about no effect. In a few lines: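 Image-based qHTS: compounds were incubated with SW480 cells for 48 hr, nuclei stained with Hoechst, and per-nucleus fluorescence intensity scanned to flag cells with excess DNA content.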
Assay [19] concerns the target Voltage-gated inwardly rectifying potassium channel KCNH2 (Homo sapiens) (UniProt Q12809). The assay is described as follows: qHTS Assay for Small Molecule Inhibitors of the Human hERG Channel Activity (AID 588834).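 Note: potency is the fitted concentration of half-maximal effect; lower thallium flux fluorescence means stronger hERG block; nearly all actives have a fitted effect of over 50% in size.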 In a few lines: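 Step 1: BacMam hERG transduction of U2OS, 4 hrs RT. Step 2: overnight 37 °C, plate 2000 cells/well, 4 hr. Step 3: FluxOR load, compound 10 min, stimulate, read fluorescence.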

Chain of RecQ-like DNA helicase BLM (Homo sapiens) (P54132 whole entry, looked up): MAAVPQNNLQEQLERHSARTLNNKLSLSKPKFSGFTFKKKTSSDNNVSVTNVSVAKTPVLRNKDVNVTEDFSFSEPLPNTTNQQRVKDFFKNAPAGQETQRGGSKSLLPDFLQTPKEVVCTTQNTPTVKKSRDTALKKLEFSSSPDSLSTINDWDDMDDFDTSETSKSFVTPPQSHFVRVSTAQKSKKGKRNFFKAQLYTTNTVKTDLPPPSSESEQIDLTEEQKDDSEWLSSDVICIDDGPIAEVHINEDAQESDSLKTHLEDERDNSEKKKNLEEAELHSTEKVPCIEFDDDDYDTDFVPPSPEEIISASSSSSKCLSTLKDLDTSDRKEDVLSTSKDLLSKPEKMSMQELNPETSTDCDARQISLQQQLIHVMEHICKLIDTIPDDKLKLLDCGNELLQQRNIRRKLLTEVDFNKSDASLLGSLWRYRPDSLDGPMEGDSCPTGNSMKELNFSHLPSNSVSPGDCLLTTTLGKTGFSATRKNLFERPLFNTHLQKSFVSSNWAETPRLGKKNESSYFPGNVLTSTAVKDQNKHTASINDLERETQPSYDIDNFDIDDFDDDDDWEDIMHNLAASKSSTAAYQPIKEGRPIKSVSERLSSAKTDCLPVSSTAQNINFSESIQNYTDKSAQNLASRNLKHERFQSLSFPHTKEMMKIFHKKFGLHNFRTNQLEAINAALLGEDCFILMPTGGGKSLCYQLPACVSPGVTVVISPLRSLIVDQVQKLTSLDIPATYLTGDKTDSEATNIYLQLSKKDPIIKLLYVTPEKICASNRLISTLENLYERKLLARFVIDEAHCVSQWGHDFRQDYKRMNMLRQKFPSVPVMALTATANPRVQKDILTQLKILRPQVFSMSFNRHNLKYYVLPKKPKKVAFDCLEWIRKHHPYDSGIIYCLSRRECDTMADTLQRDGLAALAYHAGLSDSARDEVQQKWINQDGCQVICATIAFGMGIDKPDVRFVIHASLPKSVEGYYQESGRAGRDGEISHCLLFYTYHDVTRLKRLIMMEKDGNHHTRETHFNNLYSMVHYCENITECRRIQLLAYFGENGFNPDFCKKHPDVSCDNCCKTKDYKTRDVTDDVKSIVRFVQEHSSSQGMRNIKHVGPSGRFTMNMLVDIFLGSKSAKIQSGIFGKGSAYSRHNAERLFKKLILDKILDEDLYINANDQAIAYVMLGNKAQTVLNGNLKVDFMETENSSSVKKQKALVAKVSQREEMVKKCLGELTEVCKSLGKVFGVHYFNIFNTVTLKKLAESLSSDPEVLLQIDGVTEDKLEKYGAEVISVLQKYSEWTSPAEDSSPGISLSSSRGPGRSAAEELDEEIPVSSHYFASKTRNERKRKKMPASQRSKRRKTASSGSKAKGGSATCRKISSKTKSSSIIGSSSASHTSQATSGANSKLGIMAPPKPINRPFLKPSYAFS
Chain of Transient receptor potential cation channel subfamily V member 1 (Homo sapiens) (Q8NER1 whole entry, looked up): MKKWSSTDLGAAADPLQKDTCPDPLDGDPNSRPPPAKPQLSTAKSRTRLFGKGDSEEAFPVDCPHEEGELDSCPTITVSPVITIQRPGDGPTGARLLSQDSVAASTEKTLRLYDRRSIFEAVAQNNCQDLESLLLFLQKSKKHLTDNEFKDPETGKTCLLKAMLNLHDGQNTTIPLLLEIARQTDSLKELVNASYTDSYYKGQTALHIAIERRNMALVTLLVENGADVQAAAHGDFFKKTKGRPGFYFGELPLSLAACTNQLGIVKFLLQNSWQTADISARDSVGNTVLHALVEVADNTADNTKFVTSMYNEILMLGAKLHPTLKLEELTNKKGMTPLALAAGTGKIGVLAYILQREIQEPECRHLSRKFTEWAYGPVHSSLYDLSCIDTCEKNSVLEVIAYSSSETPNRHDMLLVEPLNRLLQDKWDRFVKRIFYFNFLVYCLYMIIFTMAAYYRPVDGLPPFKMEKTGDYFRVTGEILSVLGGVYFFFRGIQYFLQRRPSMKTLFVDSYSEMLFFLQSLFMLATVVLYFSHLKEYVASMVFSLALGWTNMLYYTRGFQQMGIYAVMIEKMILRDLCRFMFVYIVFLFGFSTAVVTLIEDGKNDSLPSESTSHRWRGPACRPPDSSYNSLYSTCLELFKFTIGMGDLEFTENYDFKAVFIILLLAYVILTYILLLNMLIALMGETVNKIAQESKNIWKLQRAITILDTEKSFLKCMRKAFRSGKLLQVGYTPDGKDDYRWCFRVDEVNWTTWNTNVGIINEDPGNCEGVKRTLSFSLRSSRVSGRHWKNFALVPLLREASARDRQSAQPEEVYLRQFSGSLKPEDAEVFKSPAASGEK
Chain of ATP-dependent DNA helicase Q1 (Homo sapiens) (P46063 whole entry, looked up): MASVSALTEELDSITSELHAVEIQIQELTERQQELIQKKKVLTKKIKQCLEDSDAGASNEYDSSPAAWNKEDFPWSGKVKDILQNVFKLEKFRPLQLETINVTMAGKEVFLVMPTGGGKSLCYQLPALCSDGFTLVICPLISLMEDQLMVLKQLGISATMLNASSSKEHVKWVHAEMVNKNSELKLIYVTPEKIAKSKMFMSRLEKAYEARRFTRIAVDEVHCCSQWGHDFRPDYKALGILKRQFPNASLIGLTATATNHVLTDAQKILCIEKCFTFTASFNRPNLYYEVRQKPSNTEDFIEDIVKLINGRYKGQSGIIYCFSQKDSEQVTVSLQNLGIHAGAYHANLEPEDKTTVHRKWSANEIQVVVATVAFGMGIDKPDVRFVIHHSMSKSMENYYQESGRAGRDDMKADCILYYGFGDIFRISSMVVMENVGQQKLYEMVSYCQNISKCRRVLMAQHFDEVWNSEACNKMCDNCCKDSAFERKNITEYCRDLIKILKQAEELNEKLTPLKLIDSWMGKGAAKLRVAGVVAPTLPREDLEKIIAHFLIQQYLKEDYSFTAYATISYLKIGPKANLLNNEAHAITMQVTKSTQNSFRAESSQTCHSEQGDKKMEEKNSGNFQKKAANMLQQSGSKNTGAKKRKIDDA
Chain of Ferritin light chain (Equus caballus) (P02791 2-175 limits assumed): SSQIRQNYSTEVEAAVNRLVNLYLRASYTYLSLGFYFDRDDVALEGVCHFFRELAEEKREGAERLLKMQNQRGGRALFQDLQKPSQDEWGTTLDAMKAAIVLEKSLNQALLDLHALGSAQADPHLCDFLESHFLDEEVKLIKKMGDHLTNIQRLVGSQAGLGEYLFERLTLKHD
Chain of Galactokinase (Homo sapiens) (P51570 whole entry, looked up): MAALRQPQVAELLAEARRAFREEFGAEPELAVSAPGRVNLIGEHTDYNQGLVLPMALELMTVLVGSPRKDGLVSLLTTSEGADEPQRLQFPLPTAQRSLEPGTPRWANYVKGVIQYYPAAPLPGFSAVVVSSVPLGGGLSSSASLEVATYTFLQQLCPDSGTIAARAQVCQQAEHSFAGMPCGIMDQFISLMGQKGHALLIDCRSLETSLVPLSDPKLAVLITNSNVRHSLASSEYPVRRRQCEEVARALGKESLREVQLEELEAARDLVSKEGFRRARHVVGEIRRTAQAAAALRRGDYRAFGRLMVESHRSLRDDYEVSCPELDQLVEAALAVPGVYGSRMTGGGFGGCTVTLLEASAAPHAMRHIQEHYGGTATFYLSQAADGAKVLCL
Chain of Thyrotropin-releasing hormone receptor (Homo sapiens) (P34981 whole entry, looked up): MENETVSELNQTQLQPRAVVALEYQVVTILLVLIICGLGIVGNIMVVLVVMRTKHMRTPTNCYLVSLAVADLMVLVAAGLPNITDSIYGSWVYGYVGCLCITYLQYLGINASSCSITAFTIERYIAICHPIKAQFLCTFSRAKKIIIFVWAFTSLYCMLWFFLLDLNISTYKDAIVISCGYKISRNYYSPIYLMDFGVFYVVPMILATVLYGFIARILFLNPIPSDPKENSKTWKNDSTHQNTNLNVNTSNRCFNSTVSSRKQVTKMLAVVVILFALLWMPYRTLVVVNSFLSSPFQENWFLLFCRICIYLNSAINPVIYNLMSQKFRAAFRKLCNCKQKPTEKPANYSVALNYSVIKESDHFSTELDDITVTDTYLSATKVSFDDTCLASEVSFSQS
Chain of DNA repair nuclease/redox regulator APEX1 (Homo sapiens) (P27695 whole entry, looked up): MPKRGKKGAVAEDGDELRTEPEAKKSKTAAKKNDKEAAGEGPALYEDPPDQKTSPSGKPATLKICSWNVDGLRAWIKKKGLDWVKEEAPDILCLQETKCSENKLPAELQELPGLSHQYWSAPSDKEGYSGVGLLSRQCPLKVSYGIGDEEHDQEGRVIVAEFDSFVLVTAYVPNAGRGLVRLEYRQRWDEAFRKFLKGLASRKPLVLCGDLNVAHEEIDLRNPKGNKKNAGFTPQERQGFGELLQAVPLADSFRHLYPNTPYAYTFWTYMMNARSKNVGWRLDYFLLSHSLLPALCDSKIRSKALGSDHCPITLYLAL
Chain of M-phase phosphoprotein 8 (Homo sapiens) (Q99549 whole entry, looked up): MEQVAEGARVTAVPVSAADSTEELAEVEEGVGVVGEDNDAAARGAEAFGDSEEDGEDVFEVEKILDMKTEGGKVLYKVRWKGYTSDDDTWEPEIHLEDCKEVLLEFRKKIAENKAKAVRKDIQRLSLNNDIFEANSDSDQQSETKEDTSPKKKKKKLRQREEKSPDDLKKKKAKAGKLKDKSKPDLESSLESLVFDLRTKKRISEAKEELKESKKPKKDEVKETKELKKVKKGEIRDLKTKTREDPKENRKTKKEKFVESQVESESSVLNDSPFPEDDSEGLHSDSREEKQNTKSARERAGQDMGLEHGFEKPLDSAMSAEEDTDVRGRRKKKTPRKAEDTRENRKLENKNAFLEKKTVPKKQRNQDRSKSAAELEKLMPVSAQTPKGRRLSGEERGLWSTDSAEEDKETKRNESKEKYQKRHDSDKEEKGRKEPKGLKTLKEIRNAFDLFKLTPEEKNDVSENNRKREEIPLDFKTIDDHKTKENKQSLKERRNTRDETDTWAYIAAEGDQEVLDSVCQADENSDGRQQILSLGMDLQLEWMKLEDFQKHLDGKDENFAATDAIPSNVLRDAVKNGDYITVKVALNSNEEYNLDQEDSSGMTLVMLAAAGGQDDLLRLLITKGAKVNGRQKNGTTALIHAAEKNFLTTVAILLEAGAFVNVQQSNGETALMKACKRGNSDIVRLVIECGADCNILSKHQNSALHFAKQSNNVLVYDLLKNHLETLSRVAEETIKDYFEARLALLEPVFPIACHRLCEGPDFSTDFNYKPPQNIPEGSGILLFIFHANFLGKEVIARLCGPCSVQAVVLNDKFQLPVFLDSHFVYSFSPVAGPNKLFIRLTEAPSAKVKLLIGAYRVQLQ

With `CCCCN1CCC(COC(=O)c2cc(Cl)c(N)c3c2OCCO3)CC1`, the Potency result in assay [1], in assay [3], in assay [10], in assay [11], in [12] and in assay [13] was “inactive” throughout. Also, the Potency entry in assay [18] was “inactive”. Besides, the result in assay [2], in assay [8], in assay [9], in assay [14], in assay [15] and in assay [17] was inactive. For the same compound, the Potency is 10 µM (active) in assay [4]; 12.6 µM (active) in [5]; 8.91 µM (active) in [6]; 7.08 µM (active) in assay [7]; 2.24 µM (active) in [19]. The activation in assay [16] is 1.19%.
